# The list is not random: actives were taken first. Their share in the collection is about 2.3%.
# Pf Dd2 inh: inhibitors of Plasmodium falciparum Dd2 growth; P. falciparum Dd2 growth, SYBR Green, 72 h; hits give low values; activity change, % at 10 µM; hit rate 2.3% among 94,000; AID 1159554; in the data active means activity change below about -80%
# C diff growth: blocks growth of Clostridium difficile; hit rate 0.25% among 86,000; AID 1259249; growth activity, negative = inhibition, % at 16 µg/mL (by protocol); Clostridium difficile clinical isolate growth, OD600, 24 h; hits give low values;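 active means mean growth activity at or below -80% and every replicate also at or below -80%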;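 further: 0% = DMSO wells and -100% = levofloxacin 16 µg/mL wells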
# Active calls of the source: *; ? = inconclusive; nt = no result given.
SMILES,Pf Dd2 inh,C diff growth
C[C@@H]1CCCCO[C@@H](CN(C)C(=O)Nc2cccc3ccccc23)[C@H](C)CN([C@H](C)CO)C(=O)c2cc(NC(=O)c3ccccc3)ccc2O1,-59,0
C[C@H]1CN([C@@H](C)CO)C(=O)Cc2cc(NC(=O)CCCCCC(=O)Nc3ccccc3N)ccc2O[C@H]1CN(C)Cc1ccc2c(c1)OCO2,-88*,-1
OC[C@H]1CC[C@@H]2O[C@H](CCc3ccc(-c4ccc(F)cc4)cc3)[C@H](n3cc(C4CC4)nn3)C[C@@H]2O1,-82*,3
Cc1noc(C)c1S(=O)(=O)Nc1ccc2c(c1)C(=O)N([C@H](C)CO)C[C@H](C)[C@H](CN(C)C(=O)Nc1ccc(F)cc1)OCCCC[C@@H](C)O2,21,7
CN1C(=O)c2cc(NC(=O)C3CC3)ccc2OC[C@H]2O[C@@H](CC(=O)O)CC[C@@H]21,21,5
C[C@@H]1CCCCO[C@H](CN(C)C(=O)c2ccncc2)[C@H](C)CN([C@@H](C)CO)C(=O)c2cc(NC(=O)NC3CCCCC3)ccc2O1,-13,-7
O=C(N[C@H]1CC[C@@H](CCNS(=O)(=O)c2ccc(F)cc2)O[C@H]1CO)C1CCCC1,17,0
Cc1noc(C)c1S(=O)(=O)N(C)C[C@H]1OCCCC[C@H](C)Oc2ccc(NC(=O)Nc3cccc4ccccc34)cc2C(=O)N([C@H](C)CO)C[C@H]1C,-92*,0
C[C@H]1CCCCO[C@@H](CN(C)C(=O)C2CCCCC2)[C@@H](C)CN([C@@H](C)CO)C(=O)c2cc(NC(=O)Cc3ccccc3)ccc2O1,-87*,8
C[C@H](CO)N1C[C@H](C)[C@H](CN(C)S(=O)(=O)c2ccc(F)cc2)OCCCC[C@H](C)Oc2ccc(NC(=O)Nc3cccc4ccccc34)cc2C1=O,-26,-5
COc1ccccc1C#Cc1ccc2c(c1)[C@H]1[C@H](CCN1S(=O)(=O)c1ccccc1)[C@@H](CO)N2,-17,-5
C[C@@H]1CN([C@@H](C)CO)S(=O)(=O)c2ccc(-c3cccnc3)cc2O[C@H]1CN(C)Cc1cncnc1,12,6
CCCNC(=O)N1CC2(CN(Cc3nccs3)C2)c2c([nH]c3cc(OC)ccc23)[C@H]1CO,-6,1
C[C@@H]1CCCCO[C@@H](CN(C)C(=O)Nc2cccc3ccccc23)[C@@H](C)CN([C@H](C)CO)C(=O)c2cc(NC(=O)c3ccccc3)ccc2O1,-53,6
COc1ccc(NC(=O)N(C)C[C@H]2Oc3c(NC(=O)Nc4ccc5c(c4)OCO5)cccc3C(=O)N([C@@H](C)CO)C[C@H]2C)cc1,-86*,5
CO[C@H]1CN(C)C(=O)c2ccc(NC(=O)Cc3ccccc3)cc2OC[C@H](C)N(C)C[C@@H]1C,-2,-3
C[C@H]1CN([C@@H](C)CO)S(=O)(=O)c2ccc(C#Cc3ccc(F)cc3)cc2O[C@@H]1CN(C)S(=O)(=O)c1ccc(F)cc1,-50,-2
COc1ccc(S(=O)(=O)Nc2ccc3c(c2)C(=O)N([C@H](C)CO)C[C@@H](C)[C@@H](CN(C)C(=O)NC2CCCCC2)OCCCC[C@H](C)O3)cc1,-54,13
COc1cccc(S(=O)(=O)N(C)C[C@@H]2Oc3ncc(C#Cc4ccc(OC)c(OC)c4)cc3C(=O)N([C@H](C)CO)C[C@@H]2C)c1,-92*,4
C[C@@H]1CN([C@H](C)CO)C(=O)c2cccc(NC(=O)c3cnccn3)c2O[C@H]1CN(C)C(=O)Nc1ccccc1,-9,0
CC(C)C#Cc1ccc([C@H]2[C@H](CO)N3CCCCN(C(=O)c4ccc5c(c4)OCO5)C[C@@H]23)cc1,-41,-10
OC[C@@H]1[C@@H](c2ccc(/C=C/c3ccccc3)cc2)[C@H]2CN(Cc3ccncc3)CCCCN12,-61,1
C[C@H]1CN([C@@H](C)CO)S(=O)(=O)c2ccc(C#CC3(O)CCCC3)cc2O[C@H]1CN(C)C(=O)c1ccccc1,-46,-2
C[C@H]1CN([C@@H](C)CO)C(=O)c2cc(C#Cc3ccccc3)cnc2O[C@@H]1CN(C)C(=O)CCN1CCCCC1,-52,4
C/C=C/c1ccccc1[C@H]1[C@@H](CO)N(C(=O)NC2CCCC2)[C@H]1C#N,-5,-13
SMILES,Pf Dd2 inh,C diff growth
C[C@@H]1CN([C@@H](C)CO)C(=O)c2cc(-c3ccccc3F)cnc2O[C@H]1CN(C)Cc1ccccc1,-28,0
O=C(C[C@@H]1CC[C@H]2[C@@H](COC[C@@H](O)CN2C(=O)Cc2ccccc2)O1)NC1CCCC1,-2,-1
COc1ccc(CN(C)C[C@H]2OCCCC[C@@H](C)Oc3ccc(NC(=O)Nc4ccc(C(F)(F)F)cc4)cc3C(=O)N([C@@H](C)CO)C[C@H]2C)cc1,-88*,-14
CCCC#Cc1ccc2c(c1)O[C@H](CN(C)C(=O)c1ccccc1F)[C@H](C)CN([C@H](C)CO)S2(=O)=O,-81*,17
Cc1noc(C)c1S(=O)(=O)N(C)C[C@H]1OCCCC[C@@H](C)Oc2ccc(NC(=O)Nc3ccc(C(F)(F)F)cc3)cc2C(=O)N([C@@H](C)CO)C[C@H]1C,-71,-1
C[C@@H]1CN([C@@H](C)CO)C(=O)c2cc(NC(=O)CCC(F)(F)F)ccc2O[C@@H](C)CCCCO[C@@H]1CN(C)S(=O)(=O)c1ccc(Cl)cc1,-86*,-7
C[C@H](CO)N1C[C@H](C)[C@@H](CN(C)CC2CC2)Oc2ccc(NS(=O)(=O)c3cn(C)cn3)cc2C1=O,-8,-2
C[C@H](CO)N1C[C@H](C)[C@@H](CN(C)S(=O)(=O)c2ccccc2)OCCCC[C@H](C)Oc2ccc(NC(=O)Nc3cccc4ccccc34)cc2C1=O,-43,-1
COc1ccc(CN2C(C)C3C(C)=CC2C2C(=O)N(C)C(=O)C32)cc1 (configuration not stated),nt,-4
Cc1ccc(S(=O)(=O)N(C)C[C@@H]2OCCCC[C@@H](C)Oc3ccc(NC(=O)c4ccccc4)cc3C(=O)N([C@@H](C)CO)C[C@H]2C)cc1,-81*,nt
CCC(=O)N1CC(=O)N2[C@H](C1)[C@H](c1ccc(-c3ccccc3F)cc1)[C@@H]2CO,19,-5
Cc1noc(C)c1S(=O)(=O)Nc1ccc2c(c1)C(=O)N([C@@H](C)CO)C[C@H](C)[C@@H](CN(C)S(=O)(=O)c1ccc(Cl)cc1)OCCCC[C@@H](C)O2,-84*,12
COc1ccc(S(=O)(=O)N(C)C[C@@H]2OCCCC[C@H](C)Oc3ccc(NC(=O)Nc4ccccc4)cc3C(=O)N([C@@H](C)CO)C[C@@H]2C)cc1,-86*,4
C[C@@H]1CN([C@@H](C)CO)C(=O)Cc2cc(NC(=O)CCCN(C)C)ccc2O[C@@H]1CN(C)S(=O)(=O)c1cccs1,9,-4
C[C@@H]1CN([C@@H](C)CO)C(=O)c2cccc(NC(=O)c3ccc(-c4nccs4)cc3)c2O[C@@H]1CN(C)Cc1ccccc1,-21,-6
COc1ccc(CN2C[C@H](C)[C@@H](OC)CN(C)C(=O)c3cc(NC(C)=O)ccc3OC[C@@H]2C)cc1,3,nt
CCNC(=O)C[C@@H]1CC[C@H]2[C@@H](COC[C@H](O)CN2C(=O)Nc2ccc(C(F)(F)F)cc2)O1,3,67
COc1ccc2c3c(n(C)c2c1)[C@H](CO)NCC31CN(CC2CCOCC2)C1,4,-1
COc1cccc(CNC(=O)C[C@@H]2C=C[C@H](NS(=O)(=O)c3ccccc3OC)[C@H](CO)O2)c1,-9,7
C[C@@H]1CN([C@H](C)CO)C(=O)c2cc(NC(=O)Nc3ccccc3)ccc2O[C@@H]1CN(C)Cc1ccc(C(=O)Nc2ccccc2N)cc1,-85*,3
COc1ccc(C#Cc2ccc3c(c2)[C@H]2[C@H](CCN2C(=O)C2CCC2)[C@H](CO)N3)cc1,?,15
Cc1ccc(S(=O)(=O)N(C)C[C@H]2OCCCC[C@@H](C)Oc3ccc(NC(=O)CCCCCC(=O)Nc4ccccc4N)cc3C(=O)N([C@H](C)CO)C[C@@H]2C)cc1,-87*,-2

# Assay outcomes: PubChem BioAssay, Broad Institute
